Experimental data reported in PubChem BioAssay (EPA / NIEHS).
Activity calls are given as the source filed them. The calls were made as follows: active = hit-call score of the fitted dose curve at least 0.9, where 1 is the maximum; inactive = score below 0.9.

Columns and labels:
[1] = read-out: Tissue Factor, F3 (gene 2152); test: BSK_CASM3C_TissueFactor: BioMAP Diversity Plus: CASM3C Assay for Tissue Factor Biomarker Activity (AID 2283052); settings: primary human coronary artery smooth muscle cells; actives raise or lower the signal;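 also: cell surface tissue factor protein level read by ELISA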
[2] = read-out: Interferon-gamma inducible Protein 10 (IP10), CXCL10 (gene 3627); test: BSK_hDFCGF_IP10: BioMAP Diversity Plus: hDFCGF Assay for Interferon-gamma inducible Protein 10 (IP10) Biomarker Activity (AID 2283053); settings: primary human foreskin fibroblasts; actives raise or lower the signal
Procedure, shortened: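 Chemical-treated human skin fibroblasts (primary) were sampled at 24 h for IP-10 by ELISA. Both increases and decreases relative to DMSO were scored.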

[3] = read-out: Urokinase-type plasminogen activator receptor (uPAR), PLAUR (gene 5329); test: BSK_CASM3C_uPAR: BioMAP Diversity Plus: CASM3C Assay for Urokinase-type plasminogen activator receptor (uPAR) Biomarker Activity (AID 2283054); settings: primary human coronary artery smooth muscle cells; actives raise or lower the signal;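 also: cell-surface uPAR protein level quantified by ELISA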
[4] = read-out: Vascular cell adhesion molecule 1 (VCAM1), VCAM1 (gene 7412); test: BSK_CASM3C_VCAM1: BioMAP Diversity Plus: CASM3C Assay for Vascular cell adhesion molecule 1 (VCAM1) Biomarker Activity (AID 2283055); settings: primary human coronary artery smooth muscle cells; actives raise or lower the signal;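 also: VCAM-1 protein level quantified by ELISA on the cells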
[5] = read-out: Collagen III, COL3A1 (gene 1281); test: BSK_hDFCGF_CollagenIII: BioMAP Diversity Plus: hDFCGF Assay for Collagen III Biomarker Activity (AID 2283056); settings: primary human foreskin fibroblasts; actives raise or lower the signal
Procedure, shortened: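 hDFCGF primary human dermal fibroblasts; 24 h chemical exposure; collagen III by ELISA; bidirectional curve fit vs DMSO baseline (gain or loss of signal).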

[6] = read-out: Epidermal growth factor receptor (EGFR), EGFR (gene 1956); test: BSK_hDFCGF_EGFR: BioMAP Diversity Plus: hDFCGF Assay for Epidermal growth factor receptor (EGFR) Biomarker Activity (AID 2283057); settings: primary human foreskin fibroblasts; actives raise or lower the signal
Procedure, shortened: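 Cell-based multiplexed assay in primary human foreskin fibroblasts. EGFR is read by ELISA 24 h after treatment and compared with DMSO controls.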

[7] = read-out: Interleukin-8 (IL8), CXCL8 (gene 3576); test: BSK_hDFCGF_IL8: BioMAP Diversity Plus: hDFCGF Assay for Interleukin-8 (IL8) Biomarker Activity (AID 2283058); settings: primary human foreskin fibroblasts; actives raise or lower the signal
Procedure, shortened: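 ELISA read-out of IL-8 from primary human foreskin fibroblast cultures taken 24 h after dosing; values are bidirectional fits relative to DMSO vehicle.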

[8] = read-out: Macrophage colony-stimulating factor (MCSF), CSF1 (gene 1435); test: BSK_hDFCGF_MCSF: BioMAP Diversity Plus: hDFCGF Assay for Macrophage colony-stimulating factor (MCSF) Biomarker Activity (AID 2283060); settings: primary human foreskin fibroblasts; actives raise or lower the signal
Procedure, shortened: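 ELISA read-out of M-CSF in human dermal foreskin fibroblast cultures, 24 h after chemical dosing; gain or loss of signal fitted bidirectionally relative to DMSO baseline.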

[9] = BSK_hDFCGF_SRB: Viability Assessment in the BioMAP Diversity Plus: hDFCGF Assay (AID 2283061); settings: primary human foreskin fibroblasts;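 also: cells exposed to compound for 24 h before the read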
Procedure, shortened: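 Primary human foreskin fibroblasts; 24 h post-dose; fixed 10% TCA, stained 0.1% SRB, A560 read; total protein as overt cytotoxicity measure; curves fit bidirectionally vs DMSO control.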

[10] = BSK_hDFCGF_Proliferation: Cell Proliferation Assessment in the BioMAP Diversity Plus: hDFCGF Assay (AID 2283059); settings: primary human foreskin fibroblasts;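 also: curves fitted for both rise and fall of signal versus DMSO baseline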
Procedure, shortened: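 Primary human foreskin fibroblasts, sub-confluent; […]; 10% TCA fix, 0.1% SRB stain, A560 total protein. Gain/loss fitted bidirectionally vs DMSO control.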

Measured: AC50

OC[C@@H](O)[C@@H](O)[C@H](O)[C@H](O)CO
not listed: [10]
inactive: all other assays above

Cc1ccc(N(C)C)cc1
not listed: [10]
inactive: all other assays above

FC(F)(F)C(F)(F)C(F)(F)C(F)(F)C(F)(F)C(F)(F)CCI
not listed: [6]
inactive: all other assays above

C[Si]1(C)O[Si](C)(C)O[Si](C)(C)O[Si](C)(C)O1
not listed: [6]
inactive: all other assays above

CC(=O)C(C)=CC1C(C)=CCCC1(C)C (stereo not drawn)
not listed: [10]
inactive: all other assays above

Cc1ccc(C)c(C)c1
not listed: [10]
inactive: all other assays above

CCCCCCCCCCCCCCCC
not listed: [6]
inactive: all other assays above

Cc1ccc2ncccc2c1
not listed: [10]
inactive: all other assays above

CCCCN(CCCC)CCCC
not listed: [6]
inactive: all other assays above

NS(=O)(=O)c1cc2c(cc1Cl)NCNS2(=O)=O
not listed: [10]
inactive: all other assays above

Cc1ccccc1Cl
not listed: [10]
inactive: all other assays above

O=[N+]([O-])C(CO)(CO)CO
not listed: [10]
inactive: all other assays above

CCCCCCC(=O)OCC
not listed: [6]
inactive: all other assays above

C=CCc1ccc(O)c(OC)c1
not listed: [6]
inactive: all other assays above

CCCCCCCCCCO
not listed: [6]
inactive: all other assays above

CNC(=O)[C@H]1O[C@@H](n2cnc3c(NCc4cc(Cl)ccc4OCc4cc(C)no4)ncnc32)[C@H](O)[C@@H]1N
not listed: [6]
inactive: all other assays above

COc1cc(S(=O)(=O)O)c(C)cc1N=Nc1c(O)ccc2cc(S(=O)(=O)O)ccc12
not listed: [10]
inactive: all other assays above

CCCc1cc(=O)[nH]c(=S)[nH]1
not listed: [6] | [10]
inactive: all other assays above

CCCCC(CC)COC(=O)CC(C(=O)OCC(CC)CCCC)S(=O)(=O)O (stereo not drawn)
inactive: [1] | [3] | [4]
active: [2] 7.42 µM | [5] 8.52 µM | [7] 12.9 µM | [8] 9.34 µM | [9] 24.4 µM

CCCCCCCC=O
not listed: [6]
inactive: all other assays above

NCCO
not listed: [6]
inactive: all other assays above

O=c1c(O)c(-c2ccc(O)c(O)c2)oc2cc(O)cc(O)c12
active: [1] 4.13 µM | [2] 20 µM | [3] 6.66 µM | [8] 7.26 µM | [9] 12.2 µM
inactive: [4] | [5] | [7]

CN[C@H]1CC[C@@H](c2ccc(Cl)c(Cl)c2)c2ccc(S(N)(=O)=O)cc21
active: [1] 9.57 µM | [2] 26 µM | [3] 27.3 µM | [4] 31.4 µM | [5] 20 µM | [7] 34.1 µM | [8] 20 µM | [9] 28.1 µM

CCCCOC(=O)CCCCCCCCC(=O)OCCCC
not listed: [6]
inactive: all other assays above

CCNc1cccc(C)c1
not listed: [6]
inactive: all other assays above

O=C(N[C@@H](Cc1ccccc1)[C@@H](O)C(=O)N1C[C@@H](O)[C@@H](O)C1)c1cc2cc(Cl)ccc2[nH]1
not listed: [6] | [10]
inactive: all other assays above

C=CCOC(=O)c1ccccc1C(=O)OCC=C
not listed: [6] | [10]
inactive: all other assays above

COc1ccc(S(=O)(=O)N2C(=O)[C@@](c3ccccc3OC)(N3C[C@H](O)C[C@H]3C(=O)N(C)C)c3cc(Cl)ccc32)c(OC)c1
active: [9] 26.5 µM
not listed: [6] | [10]
inactive: all other assays above

CCCCCCOCCO
not listed: [6] | [10]
inactive: all other assays above

O=C(OCCCCCOC(=O)c1ccccc1)c1ccccc1
not listed: [6]
inactive: all other assays above

CCOc1ccc2c(c1)C(C)=CC(C)(C)N2
active: [2] 20 µM | [5] 15.1 µM | [8] 6.14 µM
not listed: [6] | [10]
inactive: all other assays above

CCCCCCCCCCC
not listed: [6] | [10]
inactive: all other assays above

C[C@]12C=CC(=O)C=C1CC[C@@H]1[C@@H]2C(=O)C[C@@]2(C)[C@H]1CC[C@]2(O)C(=O)CO
active: [3] 0.239 µM
not listed: [6] | [10]
inactive: all other assays above

O=C(O)CCCCC(=O)O
not listed: [6] | [10]
inactive: all other assays above

Cc1nc(-c2ccc3c(c2)CCN(CCC2CCC(NC(=O)/C=C/c4ccc(F)cc4)CC2)CC3)no1 (stereo not drawn)
active: [4] 6.35 µM
not listed: [6]
inactive: all other assays above

CC=Cc1ccc(O)c(OC)c1
not listed: [6] | [10]
inactive: all other assays above

CCCCCC(=O)O
not listed: [6]
inactive: all other assays above

CC(C)(C)c1cc(O)c(C(C)(C)C)cc1O
active: [2] 20 µM | [5] 9.11 µM | [10] 29.1 µM | [8] 17.6 µM
not listed: [6]
inactive: all other assays above

CC(=O)OCCOCCOCCOC(C)=O
not listed: [6] | [10]
inactive: all other assays above

CCCCc1ccc2c(n1)[C@@H](c1ccc(OC)cc1C[C@H](C)C(=O)O)[C@H](C(=O)O)[C@H]2c1ccc2c(c1)OCO2
not listed: [6] | [10]
inactive: all other assays above

CCc1c(C(=O)NN2CCCCC2)nn(-c2ccc(Cl)cc2Cl)c1-c1ccc(Br)cc1
inactive: [1] | [4]
active: [2] 4.55 µM | [3] 25.1 µM | [5] 0.483 µM | [7] 3.39 µM | [10] 1.73 µM | [8] 3.75 µM | [9] 2.85 µM

Cc1cc(=O)[nH]c(=S)[nH]1
not listed: [6]
inactive: all other assays above

Cc1oc(-c2ccccc2)nc1CCOc1cccc2c1ccn2CCC(=O)O
not listed: [6] | [10]
inactive: all other assays above

Nc1nc(N)c2nc(CNc3ccc(C(=O)N[C@@H](CCC(=O)O)C(=O)O)cc3)cnc2n1
not listed: [6]
inactive: all other assays above

COCCOC[C@H](CC1(C(=O)NC2CCC(C(=O)O)CC2)CCCC1)C(=O)Oc1ccc2c(c1)CCC2 (stereo partly drawn)
not listed: [6]
inactive: all other assays above

Clc1cc(Cl)c(Cl)cc1Cl
not listed: [6]
inactive: all other assays above
